Data taken from PubChem BioAssay AID1159580 (chemical genetic matrix, 2015).
Screen size: about 5,500 compounds; about 2,000 (36%) were called active. About 18% were inconclusive and are not listed. Rule as the data show it: active = normalized growth mostly below about 0.91 (no sharp cut-off); inconclusive = no clear call, values can overlap the other calls; inactive = mostly above about 0.92. The list shows a part of the results.

Test: chemical genetic growth profiling, strain panel (AID 1159580);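 also: tested at 20 µM; growth read once vehicle control cultures reached saturation at 30 °C; 1 = growth at the plate median or of vehicle wells; lower values mean less growth of the strain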
Conditions: S. cerevisiae deletion strains, growth OD
[1] = locus YAL040C, strain CLN3, hits give low values
[2] = locus YCL061C, strain MRC1 (second series), hits give low values
[3] = locus YDR150W, strain NUM1, hits give low values
[4] = locus YDR363W, strain ESC2, hits give low values
[5] = locus YER002W, strain NOP16, hits give low values
[6] = locus YGR078C, strain PAC10, hits give low values
[7] = locus YNL128W, strain TEP1, hits give low values
[8] = locus YNL153C, strain GIM3, hits give low values
[9] = locus YNL175C, strain NOP13, hits give low values
[10] = locus YNL197C, strain WHI3, hits give low values
[11] = locus YNL224C, strain SQS1, hits give low values
[12] = locus YOR083W, strain WHI5 (second series), hits give low values
[13] = locus YPL241C, strain CIN2, hits give low values

Measured: normalized growth

CNCC[C@@H](Oc1ccc(C(F)(F)F)cc1)c1ccccc1
inactive: [1] 1.04 | [2] 0.977 | [3] 0.998 | [4] 0.943 | [5] 0.993 | [6] 1.01 | locus YJR075W, strain HOC1, hits give low values 0.982 | locus YMR307W, strain GAS1, hits give low values 0.999 | [7] 1.03 | [8] 1.01 | [9] 1.04 | [10] 1.01 | [11] 1.02 | locus YNL322C, strain KRE1, hits give low values 0.963 | [12] 1.01 | locus YPL055C, strain LGE1, hits give low values 0.975 | [13] 0.978

CNCC[C@H](Oc1ccc(C(F)(F)F)cc1)c1ccccc1
inactive: [1] 0.981 | [2] 0.985 | [3] 0.993 | [4] 1.01 | [5] 1.01 | [6] 0.969 | locus YMR263W, strain SAP30, hits give low values 0.997 | [7] 1.01 | [8] 0.886 | [9] 1 | [10] 0.988 | [11] 1 | [12] 0.874 | [13] 0.982
